Mm-Cpn inhibitor: M. maripaludis TRiC chaperonin inhibition; purified Mm-Cpn ATPase, ADP Transcreener TR-FRET; Potency, µM (highest dose often 76.9 µM), for the others: at the highest dose activity, negative = inhibition, actives largely listed as inhibitors; actives 0.031% (n = 330,000); AID 504842; further: on the % scale 0 is the no-effect control and ±100 the full control effect; nearly all actives have a fitted effect of over 80% in size
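ATPase turnover read by TR-FRET ADP competition (Eu cryptate antibody/ADP-d2, 665/590 nm): 10uM ATP final, 25nM Mm-CPN final, 30 min 37degC after 10-min compound preincubation, pH 7.4 Tris/KCl/MgCl2/DTT buffer.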
ClpP mod: qHTS Assay for Activators of ClpP. ATP-dependent Clp protease proteolytic subunit (Bacillus subtilis (strain 168)), P80244. purified B. subtilis ClpP, FRET peptide cleavage, 20 min. Potency, µM (doses to about 57.5 µM), without a hit: top-dose activity change, negative = active. actives 1.9% (n = 340,000). AID 651965, 2013; active means well fitted falling curve with a large enough effect; inconclusive means small, poorly fitted or top-dose-only effect; inactive means no such curve, though single readings can be large or run the other way; further: the source files actives as falling curves though it sought activators and does not explain the sign; nearly all actives have a fitted effect of over 65% in size
Target sequence (P80244 whole entry, looked up): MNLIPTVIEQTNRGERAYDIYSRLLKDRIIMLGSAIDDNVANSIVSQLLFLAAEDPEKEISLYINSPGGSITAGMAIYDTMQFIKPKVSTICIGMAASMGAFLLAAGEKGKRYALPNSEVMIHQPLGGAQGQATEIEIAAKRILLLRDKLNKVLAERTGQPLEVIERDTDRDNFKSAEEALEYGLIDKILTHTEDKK
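Purified B. subtilis ClpP, 10 microg/mL final in Tris/HCl pH8 with KCl, BSA, glycerol and Tween-20, cleaved an Abz/nitrotyrosine-quenched decapeptide. Fluorescence (ex 320, em 430) was read at 0 and 20 min at room temperature. Delta was normalized to 5.8 microM ADEP and DMSO/no-enzyme controls.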
FUS suppressor: suppressors of FUS proteinopathy in yeast; S. cerevisiae FUS-expressing, growth rescue, OD600, 24 h; actives 0.24% (n = 390,000); Potency, µM (series often up to 76.6 µM), most hits filed as activators;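 further: plate controls were DMSO vehicle for no effect and reference control for full effect; nearly all actives have a fitted effect of over 55% in size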
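Toxicity suppression screen in FUS-yeast. Cells induced with 2% galactose, starting OD 0.005, treated 24hr at 30C with compounds at multiple final concentrations; growth by OD600.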
aSyn yeast inh: alpha-synuclein toxicity inhibition in yeast; Yeast expressing alpha-synuclein, growth rescue, BacTiter-Glo, 24 h; Potency, µM (doses to about 46.1 µM), for the others: top-dose growth rescue (activation), hits mostly activators; actives 0.14% (n = 370,000); AID 652106; further: % of control where 0% means no effect; nearly all actives have a fitted effect of over 65% in size
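Galactose-induced alpha-syn yeast (OD600=0.02, raffinose-pregrown) + pinned cpd, 24 hr, 30 deg C; growth by BacTiter-Glo luminescence. Growth restoration scores as activation.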
Abeta rescue: compounds reversing amyloid beta toxicity in yeast; AID 1347071; actives 0.063% (n = 410,000); Potency, µM (titrated, usually from 46.1 µM), hits mostly activators; yeast expressing A-beta42, growth rescue, OD600, 48 h; response scale: 0% DMSO, 100% iron-clioquinol control; further: nearly all actives have a fitted effect of over 55% in size
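Yeast A-beta toxicity model in growth medium with pinned compounds, 48 h at 30 C; growth read as absorbance at 600 nm. Normalized to FeCl3/clioquinol equimolar mix (positive) and DMSO (negative).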
TDP-43 yeast inh: TDP-43 toxicity inhibition in yeast; TDP-43 expressing yeast growth rescue, BacTiter-Glo, 24 h; Potency, µM (titrated, usually from 46.1 µM), for the others: at the highest dose growth rescue (activation), most hits filed as activators; actives 1.8% (n = 410,000); AID 652104; further: % of control where 0% means no effect; nearly all actives have a fitted effect of over 50% in size
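Yeast expressing TDP-43 (pregrown in raffinose, seeded at OD600=0.02 in galactose medium) exposed to compounds 24 hr at 30 deg C. Growth read by BacTiter-Glo luminescence; rescue of toxicity appears as increased signal.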
The depositor's hits bear a star; i = inactive; ? = inconclusive; . = no result shown. Rows were chosen to be rich in hits. Some 3.6% of all compounds tested hit in one or more screens of this group. Unless noted, the call rests on the fitted dose curve; in most records, active means well fitted curve in the direction sought with a large enough effect; inconclusive means small, poorly fitted or top-dose-only effect, or another doubt; inactive means no such curve, though single readings can be large; an effect the other way counts as inactive or inconclusive. Potency means the concentration at half of the fitted maximal effect.

SMILES	Mm-Cpn inhibitor	ClpP mod	FUS suppressor	aSyn yeast inh	Abeta rescue	TDP-43 yeast inh
COc1ccc(-n2ncc(C(=O)Nc3cccc(C(F)(F)F)c3)c2C2CCN(C(=O)OC(C)(C)C)CC2)cc1	.	0.4%	i	.	i	8.2%
O=C(Nc1ccc(-c2nc3ccccc3o2)cc1)c1ccc(N2C(=O)C3C4C=CC(C4)C3C2=O)cc1 (centres undefined)	-3.2%	3.16µM*	i	-11.5%	i	23.6%
O=C(c1cc(COc2ccc(F)cc2Cl)on1)N1CC2C[C@@H]3CC1C[C@H](C2)C3	-3.7%	-2.4%	i	-10.2%	i	-1.3%
COc1ccc(C2c3c(n(C)c4ccccc34)C(=O)N2CC(=O)Nc2ccccc2Cl)cc1 (centres undefined)	.	?	?	.	i	2.4%
CC12CC3CC(C)(C1)CC(Nc1nc(N4CCOCC4)nc4ccccc14)(C3)C2	1.7%	1.0%	i	8.7%	i	20µM*
CC(C)CC(COCc1ccc(Cl)cc1)N1CCN(C(=O)c2ccc(Cl)cc2Cl)CCC1=O (centres undefined)	1.2%	-2.1%	?	?	i	25.1µM*
C=CCN=Cc1sc2ccc(OCC)cc2c1O	-0.2%	.	.	.	.	.
Cc1cc2oc(=O)c(CC(=O)O)c(C)c2c2occ(-c3ccc(F)cc3)c12	.	28.2µM*	i	.	i	?
N#CCCCn1c(-c2ccccc2)noc1=O	1.2%	0.2%	i	2.6%	i	-21.0%
O=C(c1ccccc1F)N1c2nc(-c3ccco3)nn2C2(CCCCC2)[C@@H]2CCCC[C@@H]21	.	-5.8%	i	.	i	22.8%
COc1ccc(N2CCN(c3nc(-c4cccs4)nc4ccccc34)CC2)cc1	-2.9%	.	?	-8.6%	i	12.6µM*
O=S(=O)(c1cccnc1)N1CCN(c2nc(-c3cccs3)nc3ccccc23)CC1	.	31.6µM*	.	0.5%	.	.
COc1ccc2nc(N3CCC(C)CC3)c(C#N)cc2c1	-2.3%	-6.9%	i	-0.6%	i	35.5µM*
COCCNc1nnc(SC(C)C(=O)Nc2ccc(-c3nc4ccc(C)cc4s3)cc2)s1 (centres undefined)	?	17.8µM*	?	1.3%	i	2.4%
COCCn1c(=NC(=O)c2ccc(S(=O)(=O)N3CCc4ccccc4C3)cc2)sc2cc(S(N)(=O)=O)ccc21	?	14.1µM*	.	-0.1%	i	0.0%
Cc1nnc2c3ccccc3nc(Nc3cccc(O)c3)n12	.	-1.7%	i	.	i	35.5µM*
Cc1ccc(NS(=O)(=O)c2ccc(-c3cc(C)no3)cc2)c(Br)c1	.	1.5%	i	.	i	22.4µM*
Cc1ccc(NC(=O)Cn2c(/C=C/c3ccccc3)nc3ccccc32)cc1C	0.8%	28.2µM*	?	-5.3%	i	-8.5%
O=C(Nc1ccc(NC(=O)c2ccncc2)cc1)c1ccncc1	-0.6%	.	.	.	.	.
CCOc1ccccc1CNC(=O)CN1C(=O)CCn2nc(-c3cn(C)c4ccccc34)cc21	.	-6.5%	i	.	i	21.0%
O=C(c1ccc2ccccc2n1)N1CCN(S(=O)(=O)c2ccc(Cl)cc2)CC1	-0.1%	-1.8%	i	12.6%	i	25.1µM*
COc1ccc(C(CC(=O)Nc2ccc(Br)cn2)N2Cc3ccccc3C2=O)cc1 (centres undefined)	.	0.6%	i	.	i	-0.5%
O=C(CSc1nnc(CNC(=O)c2ccccc2)o1)NCc1ccccc1Cl	?	31.6µM*	i	6.3%	i	16.7%
O=C(NC1CCCC1)c1ccccc1-c1ccccc1	2.6%	31.6µM*	.	-0.3%	i	-2.5%
O=C(CSc1nc2c([nH]c3ccccc32)c(=O)n1-c1ccccc1)c1ccc(Cl)cc1	.	-25.9%	i	.	i	-5.1%
SMILES	Mm-Cpn inhibitor	ClpP mod	FUS suppressor	aSyn yeast inh	Abeta rescue	TDP-43 yeast inh
Cc1ccccc1Nc1nc(N)nc(CSc2nc3ccccc3s2)n1	-8.5%	-3.9%	.	3.8%	i	20µM*
CCCC(C)NC(=O)c1ccc(OCc2ccc(Cl)cc2)c(OC)c1 (centres undefined)	-0.4%	-14.5%	i	-0.3%	i	22.4µM*
COc1cc(OC)c(-c2nnc(-c3ccc(OC)c(OC)c3OC)o2)cc1OC	-6.7%	28.2µM*	i	-7.9%	i	-12.2%
COc1ccc(-c2n[nH]c(=S)o2)c(OC)c1	-12.1%	25.1µM*	i	4.0%	i	?
Fc1cccc(Nc2ncnc3sccc23)c1	0.0%	-3.7%	i	-8.4%	i	20µM*
O=[N+]([O-])c1ccc(/C=C2\C=C(C(O)c3ccc([N+](=O)[O-])cc3)c3ccccc32)cc1 (centres undefined)	.	-2.6%	.	12.8%	.	.
Cc1ccc(C)c(NC(=O)C(CC(C)C)N2Cc3ccccc3C2=O)c1 (centres undefined)	.	0.4%	i	.	i	-15.2%
CCCc1nc(NCc2ccco2)c(C#N)c2c1COC(C)(C)C2	0.6%	?	i	-0.1%	i	-8.0%
Cc1c(Br)cccc1NC(=O)c1sccc1-n1cccc1	0.8%	8.91µM*	i	2.8%	i	0.0%
O=C(CSc1nnc2n1CCCN2)c1ccc([N+](=O)[O-])cc1	0.0%	.	i	1.6%	i	-11.9%
Cc1c(C(=O)N2CCN(c3ccccc3)CC2)oc2c(F)cccc12	-14.2%	-4.0%	i	5.9%	i	14.1µM*
CCc1ccc(-n2nc(CO)c(C(=O)NCC(c3ccccc3)c3ccccc3)n2)cc1	.	?	i	.	i	9.8%
Cc1ccc2cc(C#N)c(NCCNC(=O)C3CCC3)nc2c1C	-13.2%	15.8µM*	.	0.5%	i	-4.9%
Cc1ccc(Nc2nc(N)nc(CCl)n2)c(C)c1	0.1%	-2.0%	i	-6.7%	i	3.0%
N#Cc1c(NCc2ccccc2)ccnc1Cl	.	-2.1%	i	14.9%	i	14.1µM*
Cc1ccc(-c2ccc(=O)n(CC(=O)NCCc3ccc(Cl)cc3)n2)cc1	.	-15.5%	i	.	i	22.4µM*
Cc1[nH]c2ccc(C(=O)N3CCN(c4ccccc4F)CC3)cc2c1C	.	-2.5%	?	.	i	22.4µM*
CC(C)c1nc(N2CCN(C(=O)c3ccco3)CC2)c(C#N)c2c1COC(C)(C)C2	1.2%	.	i	3.2%	i	?

Source: PubChem BioAssay (National Center for Advancing Translational Sciences (NCATS))
